Screening results (PubChem BioAssay)
VACV mCherry inh: inhibitors of vaccinia virus infection (mCherry reporter signal); 0.63% of 310,000 active; Vaccinia virus mCherry reporter infection, fluorescence; Potency, µM (titrated, usually from 36.5 µM), for inactives: at the highest dose activity change, negative = inhibition, actives largely listed as inhibitors; AID 720579; calls by dose curve; tested in A549 cells; note: potency is the fitted concentration of half-maximal effect; nearly all actives have a fitted effect of over 35% in size
Sm TGR block: inhibitors of Schistosoma mansoni thioredoxin glutathione reductase; purified TGR, DTNB reduction, TNB absorbance 405 nm; 3% of 360,000 active; AID 485364; Potency, µM (titrated, usually from 114 µM), without a hit: top-dose activity change, negative = inhibition, usual class: inhibitors; Q962Y6; note: potency is the fitted concentration of half-maximal effect; nearly all actives have a fitted effect of over 60% in size
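TGR 20 nM + NADPH 100 uM (dispensed conc.), cpd preinc 15 min RT; start with NADPH (500 uM addition) then DTNB (15 mM addition). Kinetic TNB absorbance, 405 nm filter. Four-parameter Hill fit across titration.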
HCMV antiviral: human cytomegalovirus inhibition; AID 1259415; HFF cells, HCMV-luciferase reporter, 72 h; stronger effect = lower value; 4.5% of 410,000 active; activity change, negative = inhibition, % at 57.5 µM; in the data active = activity change below about -60%; inconclusive = no clear call, values can overlap the other calls; inactive = above about -39%
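Luciferase read-out from HCMV-luciferase-infected HFFs (MOI 1 PFU/cell) 72 h post infection at 37C; compounds added after 16 h cell attachment; activity normalized between buffer-only basal and Salinomycin (10uM) inhibitor controls.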
HCV inhibitor: HCV inhibition. Huh7.5.1 HCVcc-Cre infection, luciferase reporter, 44 h. Potency, µM (top dose mostly 41.8 µM), for the others: at the top dose activity change, negative = inhibition, actives largely listed as inhibitors. 3.4% of 340,000 active. AID 651820; note: potency is the fitted concentration of half-maximal effect
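Antiviral activity was scored by luciferase reporter output from cells infected with HCVcc-Cre (~0.5 moi) in presence of compound, 44 h infection period, cells seeded 1,000/well 4 h prior.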
FMDV inh: antivirals against foot and mouth disease virus | FMDV antiviral cell-based qHTS | Potency, µM (titrated, usually from 57.9 µM), without a hit: at the highest dose activity change, negative = inhibition, hits mostly inhibitors | 1.2% of 410,000 active; calls by dose curve; tested in HEK293T cells; note: read-out not given here; potency is the fitted concentration of half-maximal effect; nearly all actives have a fitted effect of over 45% in size
Vaccinia Venus: vaccinia inhibition (Venus reporter); Vaccinia virus Venus reporter expression, fluorescence; Potency, µM (highest dose often 36.5 µM), inactives show at the top dose activity change, negative = inhibition, most hits filed as inhibitors; 0.46% of 330,000 active; AID 720580; calls by dose curve; tested in A549 cells; note: potency is the fitted concentration of half-maximal effect; nearly all actives have a fitted effect of over 30% in size
Numbers without * were called inactive; i = inactive; ? = inconclusive; nt = no result given; [ ] = dose if it differs, or a comment. Hits are enriched below; roughly 9.3% of the tested compounds scored in any of these assays. Unless noted, calls come from the whole dose curve; as a rule, active = well fitted curve in the direction sought with a large enough effect; inconclusive = small, poorly fitted or top-dose-only effect, or another doubt; inactive = no such curve, though single readings can be large; an effect the other way counts as inactive or inconclusive. % is set by controls: 0 for no effect and ±100 for the full control effect.

SMILES | VACV mCherry inh | Sm TGR block | HCMV antiviral | HCV inhibitor | FMDV inh | Vaccinia Venus
CCCCn1c(N)c(N(Cc2ccccc2)C(=O)COc2ccccc2F)c(=O)[nH]c1=O | i | -7% | -39 | 7% | -14% | -8%
N=C1/C(=C/c2coc3ccccc3c2=O)C(=O)N=C2SC(c3ccco3)=NN12 | 0% | 10µM* | nt | -11% | ? | 11%
CC1=NOC(=O)/C1=C/c1ccc(O)cc1 | -18% | ? | -12 | 10% | -10% | -6%
Cc1ccc(-c2nnc(Nc3ccc(F)cc3)c3ccccc23)cc1S(=O)(=O)NC(C)C | -19% | 10% | -14 | nt | 11% | -30%
Cc1cc(NC(=O)CCSc2nc(-c3ccco3)cc(C(F)(F)F)n2)no1 | i | -8% | 24 | ? | -7% | -15%
CCN(CC)S(=O)(=O)c1cccc(C(=O)N/N=C/c2cc(OC)c(O)c(OC)c2)c1 | -2% | -8% | -5 | -1% | ? | -14%
CC(C)(C)C1=CC(O)(c2ccccc2)C=C(C(C)(C)C)C1=O | nt | 4% | -60* | ? | ? | nt
COCCNc1nnc(SCC(=O)N(C)c2c(N)n(Cc3ccccc3)c(=O)[nH]c2=O)s1 | i | 5% | -7 | 25% | 0% | -13%
CCN1CCN(CCCNC(=O)C2CCCN(c3nc4c(C)cc(C)cc4s3)C2)CC1 (stereo unspecified) | i | -13% | -4 | 10µM* | 15% | -25%
Cc1nc(N2CCN(C(=O)c3cccs3)CC2)c2c3c(sc2n1)CCCC3 | ? | 8% | -21 | 11µM* | 25µM* | ?
O=C(Nc1ccc2nc(-c3ccco3)c(-c3ccco3)nc2c1)N1CCN(c2ccccn2)CC1 | i | 2µM* | -24 | 7.9µM* | ? | -5%
O=C(Nc1ccc(N2CCN(Cc3ccccc3)CC2)cc1)c1ccco1 | -7% | -6% | -82* | 2% | 6% | -12%
Cc1cc2c(cc3c(=O)n(CC(=O)NCc4ccccc4Br)ncn32)s1 | -10% | 1% | -1 | nt | 5% | -10%
CCOc1ccc2nc(SCC(=O)N3CCCCCC3)c(C#N)cc2c1 | ? | 5% | 51 | 7.9µM* | 37% | -28%
CCOc1cc(N2CCOCC2)c(OCC)cc1NC(=O)COC(=O)c1ccccc1C | i | -3% | -1 | -32% | ? | -6%
O=C(NC1CC1)C1CCN(S(=O)(=O)c2ccc(Cl)c([N+](=O)[O-])c2)CC1 | nt | ? | -103* | 13µM* | ? | nt
O=C1Nc2ccccc2C1Cc1nc2ccccc2c(=O)n1-c1ccccc1 (stereo unspecified) | ? | -1% | 0 | -5% | -13% | -7%
COc1cc(Br)c(CNCCc2ccc3c(c2)OCO3)cc1OC | nt | -31% | 44 | -19% | -10% | nt
CCOC(=O)/C(C#N)=C/Nc1ccccc1NS(=O)(=O)c1cccc(C(C)=O)c1 | -17% | -7% | -16 | 8% | 4% | 4%
CNc1ccc(/C=C2\C=Cc3ccccc32)cc1Br | ? | nt | nt | nt | nt | -23%
O=C(COC(=O)C1CCCO1)Nc1cccc(C(F)(F)F)c1 (stereo unspecified) | -1% | -31% | 8 | -6% | 6% | -6%
Cc1ccc(C(=O)/C=C/C(=O)c2ccc(C)cc2)cc1 | -13% | 2.2µM* | 62 | 0% | ? | -7%
Cc1oc(-c2ccc(Cl)cc2)nc1CN1CCCC(C(=O)NC2CC2)C1 (stereo unspecified) | nt | -28% | 18 | ? | -9% | nt
COc1ccc(CCNS(=O)(=O)c2cccs2)cc1 | -30% | 1% | -7 | -8% | 71% | -20%
O=C(CCCSc1nc(-c2ccco2)cc(C(F)(F)F)n1)NCc1cccs1 | nt | -33% | -27 | ? | 0% | ?
SMILES | VACV mCherry inh | Sm TGR block | HCMV antiviral | HCV inhibitor | FMDV inh | Vaccinia Venus
CCCNC(=O)OC[C@H]1O[C@H](CCO/N=C(\C)CCN2CCc3nc(-c4ccccc4)c(-c4ccccc4)cc3C2)C=C[C@@H]1Oc1ccc(OC)cc1 | nt | -22% | nt | 0%[8.37 µM] | nt | nt
COc1ccc(C(=O)C(=O)N2CCN(c3ccccc3F)CC2)cc1 | -15% | nt | -68* | nt | -4% | -4%
Cc1oc(-c2ccc(Cl)cc2)nc1CN1CCCC(C(=O)NCc2ccc(Cl)cc2)C1 (stereo unspecified) | -21% | -1% | 6 | nt | 35µM* | -16%
CCN1CCC(Nc2ccnc3cc(Cl)ccc23)CC1 | -5% | 6% | -90* | -2% | -2% | -7%
Oc1cccc2c(NC(=S)Nc3ccc(OC(F)F)cc3)cccc12 | ? | -11% | -99* | -15% | ? | 4%
CNC(=O)COC(=O)c1ccc(NC(=O)CC#N)cc1 | i | -24% | -101* | 6% | 7% | -10%
COc1ccccc1N1CCN(C2CCCN(C(=O)CCc3cnccn3)C2)CC1 (stereo unspecified) | nt | -24% | 0 | 20% | -7% | nt
Cc1cccc(N(C)C(=O)Cc2c(C(=O)O)[nH]c3ccccc23)c1 | -7% | -5% | 16 | nt | -6% | -2%
Cc1ccc(/C=N\NC(=O)Cc2cccn2C)o1 | -2% | ? | ? | 4% | 9% | 2%
Cc1ccc2nc(C3CCCN(C(=S)Nc4cccc(C)c4C)C3)[nH]c2c1 (stereo unspecified) | ? | 0% | ? | 1.8µM* | nt | ?
Cc1ccc(Cl)cc1S(=O)(=O)N1CCC(C(=O)NC2CCN(Cc3ccccc3)CC2)CC1 | -19% | -6% | -72* | ? | -14% | 0%
S=C(NN=Cc1ccccn1)N(Cc1ccccn1)Cc1ccccn1 | 5.6µM* | nt | -77* | 1.3µM* | -15% | ?
COc1cc(/C=C(\C#N)C(=O)NCC2CCCO2)ccc1OC(C)C (stereo unspecified) | i | 6% | 9 | -9% | -5% | -15%
Oc1ccc(Cl)cc1CNCc1ccc(F)c(F)c1 | -29% | -16% | -4 | 7% | 14% | ?
Cc1[nH]c2ccccc2c1Cc1nnc(SCC(=O)NCc2ccco2)o1 | 5% | 16µM* | 13 | 7% | -22% | 6%
COc1cc(NC(=O)CSc2nc3[nH]ncc3c(=O)n2-c2ccccc2)cc(OC)c1OC | -11% | nt | 39 | nt | -21% | ?
O=C(CSC1=NCCS1)Nc1nc2ccccc2s1 | ? | -21% | -68* | ? | 1% | ?
